Drawing on PubChem BioAssay (EPA / NIEHS), this text covers outcome and AC50 for 19 molecules.

Usually AC50 stands for the concentration giving half of the maximal activity seen.

Each structure is given as a SMILES string. Records with an inconclusive call do not appear. The source made the active and inactive calls. Rule for the calls, unless noted: active = hit-call score of the fitted dose curve at least 0.9, where 1 is the maximum; inconclusive = response in the unintended direction; inactive = score below 0.9.

Test [1] concerns the target Oxysterols receptor LXR-alpha (Homo sapiens) (UniProt Q13133). Put plainly: ATG_LXRa_TRANS: Attagene TRANS-FACTORIAL HepG2 Assay for human Liver X Receptor alpha (LXRa) (AID 2282980). The settings on record: HepG2 Attagene TRANS reporter, LXRa transactivation. The method in brief: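 In this multiplexed TRANS system, compounds act on HepG2 cells carrying GAL4-UAS reporter units and a receptor-GAL4 fusion for 24 h. Induced reporter RNA is amplified, fluorescently labelled and sized by capillary electrophoresis, with DMSO as baseline.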

The target in test [2] is Oxysterols receptor LXR-beta (Homo sapiens) (UniProt P55055). Put plainly: ATG_LXRb_TRANS: Attagene TRANS-FACTORIAL HepG2 Assay for human Liver X Receptor beta (LXRb) (AID 2282981). The settings on record: HepG2 Attagene TRANS GAL4-LXRb reporter, mRNA. The method, boiled down:
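HepG2 cells transiently transfected with GAL4-UAS reporter units for chimeric NR-Gal4 proteins, dosed for 24 h. Reporter transcripts measured by RT-PCR and capillary electrophoresis; gain-of-signal fitting relative to DMSO.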

For test [3], the target named is Hepatocyte nuclear factor 4-alpha (Homo sapiens) (UniProt P41235). Put plainly: ATG_HNF4a_TRANS: Attagene TRANS-FACTORIAL HepG2 Assay for human Hepatocyte Nuclear Factor 4 alpha (HNF4a) (AID 2282982). The note with it: HepG2 HNF4a transactivation reporter, mRNA readout. The method, boiled down: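 HepG2 cells transiently transfected with HNF4a-Gal4 chimera and GAL4-UAS reporter units, dosed for 24 h. Reporter mRNA measured by RT-PCR, fluorescent primer extension and capillary electrophoresis; gain-of-signal fitted relative to DMSO.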

Test [4] is described as follows: ATG_M_06_TRANS: Attagene TRANS-FACTORIAL HepG2 Assay for M06 Transcription Factor (Internal Marker) (AID 2282983).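 For AC50: potency for rise in reporter mRNA above DMSO baseline.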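 For outcome: reporter transcript level by RT-PCR then capillary electrophoresis fluorescence.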 The settings on record: HepG2 Attagene TRANS M06 internal marker reporter. The method, boiled down:
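Internal-marker background readout from a multiplexed TRANS reporter system in HepG2; 24 h dosing; mRNA induction quantified by RT-PCR plus capillary electrophoresis fluorescence; DMSO as negative control and baseline.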

The target in test [5] is Transcriptional activator Myb (Homo sapiens) (UniProt P10242). Description: ATG_Myb_CIS: Attagene CIS-FACTORIAL HepG2 Assay for human Myeloblastosis (Myb) Proto-Oncogene Transcription Factor (AID 2282986; active = hit-call score of the fitted dose curve at least 0.9, where 1 is the maximum; inactive = score below 0.9). The note with it: HepG2 Attagene CIS-FACTORIAL Myb reporter transcription; actives raise or lower the signal. The method, boiled down: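 Transiently transfected HepG2 cells carrying a multiplexed cis-promoter reporter set report endogenous Myb activity after 24 h compound exposure. Reporter mRNA is read by RT-PCR with capillary electrophoresis of fluorescent products, fitted bidirectionally against DMSO.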

Test [6] concerns the target Nuclear respiratory factor 1 (Homo sapiens) (UniProt Q16656). Description: ATG_NRF1_CIS: Attagene CIS-FACTORIAL HepG2 Assay for human Nuclear Respiratory Factor 1 (NRF1) Orphan Gene (AID 2282987; active = hit-call score of the fitted dose curve at least 0.9, where 1 is the maximum; inactive = score below 0.9). The settings on record: HepG2 NRF1 cis-element reporter, Attagene multiplex; actives raise or lower the signal. The method in brief: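 HepG2 cells transiently transfected with multiple cis-regulated reporter units, exposed 24 h. Reporter mRNAs measured by RT-PCR, fluorescent labelling, HpaI digestion and capillary electrophoresis; bidirectional fitting against DMSO.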

Test [7] can be described thus: ATG_NFI_CIS: Attagene CIS-FACTORIAL HepG2 Assay for human Nuclear Factor I (NFI) (AID 2282989; active = hit-call score of the fitted dose curve at least 0.9, where 1 is the maximum; inactive = score below 0.9). The note with it: HepG2 cis-regulatory reporter, NFI response element transcription; actives raise or lower the signal. The method in brief: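 Transient MRTU transfection of HepG2 → 24 h chemical dosing → total RNA, oligo(dT) RT → PCR, 6-FAM primer extension, HpaI cut → capillary electrophoresis. Endpoint fitted bidirectionally relative to DMSO.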

Test [8] addresses Bile acid receptor (Homo sapiens) (UniProt Q96RI1). Put plainly: ATG_FXR_TRANS: Attagene TRANS-FACTORIAL HepG2 Assay for Farnesoid X Receptor (FXR) (AID 2282979).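 Note: hits raise reporter mRNA above DMSO so AC50 marks FXR activation.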 The note with it: HepG2 Attagene TRANS FXR-GAL4 reporter transcription. The method, boiled down: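 After 24 h chemical treatment of transfected HepG2 cells, GAL4-UAS reporter transcripts driven by an exogenous FXR-GAL4 fusion were measured by RT-PCR and capillary electrophoresis. Increases over DMSO were fitted.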

The nature of test [9]: ATG_M_32_TRANS: Attagene TRANS-FACTORIAL HepG2 Assay for M32 Transcription Factor (Internal Marker) (AID 2282984).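 Note: transcript level of a background control reporter unit measured by RT-PCR and capillary electrophoresis.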 The settings on record: HepG2 Attagene TRANS M32 internal marker reporter. The method in brief:
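HepG2 cells transiently transfected with GAL4-UAS reporter units, dosed for 24 hours. Reporter mRNA quantified by RT-PCR, 6-FAM labelling, HpaI digestion and capillary electrophoresis; internal-marker signal fitted upward relative to DMSO.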

Test [10] concerns the target Nuclear receptor subfamily 4 group A member 2 (Homo sapiens) (UniProt P43354). Put plainly: ATG_NURR1_TRANS: Attagene TRANS-FACTORIAL HepG2 Assay for human Nuclear Receptor Related Protein 1 (NURR1) (AID 2282985). The settings on record: HepG2 Attagene TRANS reporter, mRNA readout. The method, boiled down: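 HepG2 cells transiently transfected with NURR1-Gal4 chimera and GAL4-UAS reporter units; after 24 hr compound exposure, reporter mRNA quantified by RT-PCR and capillary electrophoresis; gain of signal fitted against DMSO.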

Chain of Bile acid receptor (Homo sapiens) (Q96RI1 whole entry, looked up, the tested form may be a part): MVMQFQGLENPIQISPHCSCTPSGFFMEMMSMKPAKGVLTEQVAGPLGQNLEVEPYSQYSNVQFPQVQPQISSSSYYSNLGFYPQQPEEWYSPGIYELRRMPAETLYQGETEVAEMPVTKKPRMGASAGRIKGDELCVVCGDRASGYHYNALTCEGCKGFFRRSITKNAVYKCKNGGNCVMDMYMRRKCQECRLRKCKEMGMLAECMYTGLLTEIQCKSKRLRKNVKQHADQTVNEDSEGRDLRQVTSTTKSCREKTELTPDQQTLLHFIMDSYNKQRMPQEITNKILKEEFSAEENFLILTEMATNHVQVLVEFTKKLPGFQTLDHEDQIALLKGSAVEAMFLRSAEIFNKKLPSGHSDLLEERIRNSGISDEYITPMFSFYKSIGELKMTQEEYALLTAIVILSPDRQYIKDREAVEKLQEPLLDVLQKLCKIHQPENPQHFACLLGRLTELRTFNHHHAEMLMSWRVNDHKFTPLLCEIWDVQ
Chain of Oxysterols receptor LXR-beta (Homo sapiens) (P55055 whole entry, looked up, the tested form may be a part): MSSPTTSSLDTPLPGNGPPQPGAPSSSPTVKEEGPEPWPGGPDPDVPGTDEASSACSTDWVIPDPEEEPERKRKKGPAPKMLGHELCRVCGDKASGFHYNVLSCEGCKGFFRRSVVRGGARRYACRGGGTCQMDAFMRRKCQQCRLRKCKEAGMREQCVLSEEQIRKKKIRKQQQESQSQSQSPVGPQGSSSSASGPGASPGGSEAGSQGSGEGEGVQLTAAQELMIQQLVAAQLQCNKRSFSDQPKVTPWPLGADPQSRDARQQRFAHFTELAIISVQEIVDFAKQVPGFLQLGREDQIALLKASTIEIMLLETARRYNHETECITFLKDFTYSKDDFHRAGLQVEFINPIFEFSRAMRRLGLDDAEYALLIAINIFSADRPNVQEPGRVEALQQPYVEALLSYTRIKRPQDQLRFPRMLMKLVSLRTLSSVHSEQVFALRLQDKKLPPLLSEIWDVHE
Chain of Hepatocyte nuclear factor 4-alpha (Homo sapiens) (P41235 whole entry, looked up, the tested form may be a part): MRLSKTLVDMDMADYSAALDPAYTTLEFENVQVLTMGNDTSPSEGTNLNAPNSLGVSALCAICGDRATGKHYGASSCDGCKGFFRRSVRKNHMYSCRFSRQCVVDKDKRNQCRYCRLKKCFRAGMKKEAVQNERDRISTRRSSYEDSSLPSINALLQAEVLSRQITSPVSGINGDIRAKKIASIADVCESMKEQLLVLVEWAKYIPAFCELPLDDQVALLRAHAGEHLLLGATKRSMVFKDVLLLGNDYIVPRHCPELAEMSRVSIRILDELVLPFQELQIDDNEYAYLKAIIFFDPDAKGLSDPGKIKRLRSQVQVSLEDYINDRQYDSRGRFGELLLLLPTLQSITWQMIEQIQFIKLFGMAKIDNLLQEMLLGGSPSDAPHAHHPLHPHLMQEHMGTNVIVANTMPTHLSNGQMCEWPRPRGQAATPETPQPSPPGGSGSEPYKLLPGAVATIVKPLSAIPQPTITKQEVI
Chain of Nuclear respiratory factor 1 (Homo sapiens) (Q16656 whole entry, looked up): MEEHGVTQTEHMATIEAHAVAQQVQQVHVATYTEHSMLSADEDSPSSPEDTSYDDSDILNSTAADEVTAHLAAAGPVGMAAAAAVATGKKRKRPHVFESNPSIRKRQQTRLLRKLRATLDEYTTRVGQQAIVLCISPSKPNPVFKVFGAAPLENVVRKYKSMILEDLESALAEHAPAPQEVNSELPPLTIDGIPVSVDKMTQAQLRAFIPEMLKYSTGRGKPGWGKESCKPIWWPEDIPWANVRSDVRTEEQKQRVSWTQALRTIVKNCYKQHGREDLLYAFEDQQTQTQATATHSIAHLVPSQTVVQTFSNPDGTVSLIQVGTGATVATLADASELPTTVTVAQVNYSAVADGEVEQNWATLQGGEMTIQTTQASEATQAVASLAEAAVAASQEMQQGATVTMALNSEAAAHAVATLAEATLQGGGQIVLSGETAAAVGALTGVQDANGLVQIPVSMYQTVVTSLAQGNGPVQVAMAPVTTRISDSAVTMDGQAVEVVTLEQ
Chain of Oxysterols receptor LXR-alpha (Homo sapiens) (Q13133 whole entry, looked up, the tested form may be a part): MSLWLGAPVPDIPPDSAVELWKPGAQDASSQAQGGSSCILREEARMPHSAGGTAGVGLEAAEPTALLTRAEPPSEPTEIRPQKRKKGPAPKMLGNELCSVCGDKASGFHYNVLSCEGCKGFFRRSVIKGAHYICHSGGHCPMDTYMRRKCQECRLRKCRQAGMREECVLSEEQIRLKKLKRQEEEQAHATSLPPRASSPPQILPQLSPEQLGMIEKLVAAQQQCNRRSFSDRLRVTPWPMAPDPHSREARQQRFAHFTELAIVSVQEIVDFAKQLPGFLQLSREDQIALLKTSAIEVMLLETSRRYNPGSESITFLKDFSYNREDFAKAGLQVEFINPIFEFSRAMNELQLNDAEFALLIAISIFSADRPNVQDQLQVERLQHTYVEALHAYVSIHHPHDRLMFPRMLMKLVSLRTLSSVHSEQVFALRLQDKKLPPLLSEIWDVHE
Chain of Transcriptional activator Myb (Homo sapiens) (P10242 whole entry, looked up): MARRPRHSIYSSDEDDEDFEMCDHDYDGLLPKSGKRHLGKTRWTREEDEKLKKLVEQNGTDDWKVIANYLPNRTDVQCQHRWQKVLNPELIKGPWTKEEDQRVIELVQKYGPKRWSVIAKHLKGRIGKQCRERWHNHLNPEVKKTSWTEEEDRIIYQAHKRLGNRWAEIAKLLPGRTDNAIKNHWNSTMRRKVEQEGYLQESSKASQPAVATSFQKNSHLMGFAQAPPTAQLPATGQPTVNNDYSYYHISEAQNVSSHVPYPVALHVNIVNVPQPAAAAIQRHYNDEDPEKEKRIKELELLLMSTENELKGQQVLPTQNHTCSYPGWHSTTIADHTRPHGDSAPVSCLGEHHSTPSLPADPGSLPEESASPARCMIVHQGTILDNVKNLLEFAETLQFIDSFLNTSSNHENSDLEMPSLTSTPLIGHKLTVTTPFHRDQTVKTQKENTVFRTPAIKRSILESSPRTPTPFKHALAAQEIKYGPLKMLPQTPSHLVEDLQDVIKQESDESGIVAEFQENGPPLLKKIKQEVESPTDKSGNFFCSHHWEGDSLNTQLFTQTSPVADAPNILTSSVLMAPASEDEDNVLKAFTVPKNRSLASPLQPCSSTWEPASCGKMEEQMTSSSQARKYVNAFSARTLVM
Chain of Nuclear receptor subfamily 4 group A member 2 (Homo sapiens) (P43354 whole entry, looked up, the tested form may be a part): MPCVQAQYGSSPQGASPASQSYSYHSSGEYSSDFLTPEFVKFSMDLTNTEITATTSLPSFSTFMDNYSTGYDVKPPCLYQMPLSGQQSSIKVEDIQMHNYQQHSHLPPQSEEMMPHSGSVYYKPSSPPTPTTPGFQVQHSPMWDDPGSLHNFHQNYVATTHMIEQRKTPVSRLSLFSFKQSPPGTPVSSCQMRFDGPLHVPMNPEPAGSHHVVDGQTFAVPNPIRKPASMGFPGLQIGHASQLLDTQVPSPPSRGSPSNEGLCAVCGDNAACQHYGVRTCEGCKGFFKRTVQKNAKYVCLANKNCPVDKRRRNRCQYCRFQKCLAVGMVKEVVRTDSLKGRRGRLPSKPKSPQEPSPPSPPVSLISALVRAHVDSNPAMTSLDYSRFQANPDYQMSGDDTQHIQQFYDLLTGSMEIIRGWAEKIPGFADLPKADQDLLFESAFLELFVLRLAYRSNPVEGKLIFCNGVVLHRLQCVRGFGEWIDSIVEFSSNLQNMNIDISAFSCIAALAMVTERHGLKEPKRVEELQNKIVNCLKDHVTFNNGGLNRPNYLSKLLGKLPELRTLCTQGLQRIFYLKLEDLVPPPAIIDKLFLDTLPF

Take `O=C(OC[C@H]1O[C@@H](OC(=O)c2cc(O)c(O)c(OC(=O)c3cc(O)c(O)c(O)c3)c2)[C@H](OC(=O)c2cc(O)c(O)c(OC(=O)c3cc(O)c(O)c(O)c3)c2)[C@@H](OC(=O)c2cc(O)c(O)c(OC(=O)c3cc(O)c(O)c(O)c3)c2)[C@@H]1OC(=O)c1cc(O)c(O)c(OC(=O)c2cc(O)c(O)c(O)c2)c1)c1cc(O)c(O)c(OC(=O)c2cc(O)c(O)c(O)c2)c1`: the result in [1], in test [2], in test [3], in test [4], in test [5] and in test [6] was inactive. The molecule was called inactive in [7].

Regarding `CCc1cc(SCc2sc(-c3ccc(C(F)(F)F)cc3)nc2CN2CCN(c3ccc(OC)cc3)CC2)ccc1OCC(=O)O`, the molecule was called inactive in test [8], in test [1], in test [2], in test [3], in test [4] and in [9]. In addition, the molecule was classed as inactive in test [10], in [5], in [6] and in test [7].

On to `CCOC(=O)c1ccc(C2CCC(NC[C@H](O)COc3ccc(O)c(NS(C)(=O)=O)c3)CC2)cc1` (some centres not stated), for which the AC50 in [8] was 33 µM (active); in test [4], 62.3 µM (active); in test [5], 55.5 µM (active). Also, the result in [9], in test [6] and in test [7] was inactive.

For `CC[C@H](C)C(=O)O[C@H]1C[C@@H](C)C=C2C=C[C@H](C)[C@H](CC[C@@H]3C[C@@H](O)CC(=O)O3)[C@H]21`, the molecule was called inactive in test [8], in [1], in test [3], in [4], in test [9] and in test [10]. Also, the molecule was classed as inactive in [5], in test [6] and in test [7].

For `Cn1cnc([N+](=O)[O-])c1Sc1ncnc2nc[nH]c12`, the call in test [1], in test [2], in test [3], in test [4], in test [5] and in test [6] was inactive. Moreover, in test [7], the outcome was inactive.

`CC1(C)C(=O)N(Br)C(=O)N1Br`: the molecule was classed as inactive in [8], in test [3], in [4], in [10], in test [5] and in test [6]. Also, the molecule was classed as inactive in test [7].

For the molecule `CCCCC(CC)COC(=O)CCCCCCCCC(=O)OCC(CC)CCCC` (configuration not stated), the result in test [1], in test [2], in test [3], in [9], in [10] and in test [5] was inactive. In addition, the call in test [6] and in test [7] was inactive.

In the case of `Fc1ccccc1[C@@H](F)COC1CCC(Nc2ncnc3[nH]ncc23)CC1` (some centres not stated), the results for the AC50 in test [8] and in [6] were 25.6 µM (active) and 9.56 µM (active), respectively. Besides, the call in test [3], in test [9], in test [10], in test [5] and in test [7] was inactive.

Consider `Cn1c(=O)cc(Oc2ccc(F)cc2F)c2cnc(NCC(C)(C)O)nc21`, for which the outcome in test [8], in test [1], in [2], in test [3], in test [4] and in test [9] was inactive. Further, in test [5], the molecule was classed as inactive. The AC50 in [6] was 51.6 µM (active); in test [7] it was 9.46 µM (active).

`COC(=O)c1c(Cl)c(Cl)c(C(=O)OC)c(Cl)c1Cl`: the outcome in test [8], in [1], in test [3], in [9], in test [10] and in test [5] was inactive. Besides, the molecule was classed as inactive in test [6] and in [7].

Regarding `CCOC(=O)CC(CC(=O)OCC)(OC(C)=O)C(=O)OCC`, the molecule was called inactive in [1], in [9], in test [10], in test [5], in test [6] and in [7].

For the molecule `CC(C)CCCCCCCOC(=O)CCCCC(=O)OCCCCCCCC(C)C`, the molecule was classed as inactive in [1], in test [3], in test [9], in test [5], in [6] and in test [7].

With `CC(=O)OC[C@H]1O[C@@](COC(C)=O)(O[C@H]2O[C@H](COC(C)=O)[C@@H](OC(C)=O)[C@H](OC(C)=O)[C@H]2OC(C)=O)[C@@H](OC(C)=O)[C@@H]1OC(C)=O`, the result in [2], in test [3], in test [4], in [9], in test [5] and in [6] was inactive. In addition, the outcome in [7] was inactive.

In the case of `CCCCCCCCCCCCc1ccccc1`, the outcome in test [1], in [4], in test [9], in test [5], in test [6] and in [7] was inactive.

Turning to `CC(C)CCO`, the call in test [2], in [3], in test [4], in test [9], in [5] and in test [6] was inactive. For the same molecule, in test [7], the call was inactive.

As for `C=CCCCCCCCCC(=O)O`, the outcome in test [1], in test [2], in [9], in test [10], in [5] and in [6] was inactive. Besides, the molecule was classed as inactive in test [7].

Take `COCCOCCOCCOC`: the result in [1], in test [3], in [4], in [9], in test [10] and in test [5] was inactive. For the same molecule, the molecule was classed as inactive in test [6] and in [7].

On to `COc1ccc(/C=C/S(=O)(=O)NC(=O)c2ccc(C)cc2Cl)cc1`, for which the call in [1], in test [2], in test [9], in [5], in [6] and in [7] was inactive.

Take `CCCCCCc1ccc(O)cc1O`: the result in [1], in test [4], in test [10], in test [5], in [6] and in [7] was inactive.
